PubChem BioAssay AID1159580 (chemical genetic matrix, 2015)
Where “and” joins values, the source holds several entries; their conditions need not be identical. Identical values can stand only once. Screen size: about 5,500 compounds; about 2,000 (36%) were called active. Not shown: some 18% with an inconclusive outcome. Cut-off read from the data, not from the text of the source: active = normalized growth mostly below about 0.91 (no sharp cut-off); inconclusive = no clear call, values can overlap the other calls; inactive = mostly above about 0.92. The list shows a part of the results.

Assay: chemical genetic growth profiling, strain panel (AID 1159580);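 note: tested at 20 µM; growth read once vehicle control cultures reached saturation at 30 °C; 1 = growth at the plate median or of vehicle wells; lower values mean less growth of the strain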
Conditions: growth OD
[1] = S. cerevisiae deletion strains, locus YHR030C, strain SLT2, stronger effect = lower value
[2] = S. cerevisiae deletion strains, locus YHR079C, strain IRE1, stronger effect = lower value
[3] = S. cerevisiae deletion strains, locus YJL095W, strain BCK1, stronger effect = lower value
[4] = S. cerevisiae deletion strains, locus YJR066W, strain TOR1, stronger effect = lower value
[5] = S. cerevisiae deletion strains, locus YLR113W, strain HOG1, stronger effect = lower value
[6] = S. cerevisiae deletion strains, locus YNL183C, strain NPR1, stronger effect = lower value
[7] = S. cerevisiae deletion strains, locus YOR231W, strain MKK1, stronger effect = lower value
[8] = S. cerevisiae deletion strains, locus YPL256C, strain CLN2, stronger effect = lower value

Measured: normalized growth

O[C@H]1[C@H](O)[C@@H](O)C2OC[C@H]1O2
inactive: S. cerevisiae deletion strains, locus YAL013W, strain DEP1, stronger effect = lower value 1 | S. cerevisiae deletion strains, locus YBR021W, strain FUR4, stronger effect = lower value 1.03 | S. cerevisiae deletion strains, locus YBR229C, strain ROT2, stronger effect = lower value 0.961 | S. cerevisiae deletion strains, locus YCL029C, strain bik1, stronger effect = lower value 0.986 | S. cerevisiae deletion strains, locus YDL035C, strain GPR1, stronger effect = lower value 0.986 | S. cerevisiae deletion strains, locus YDL074C, strain BRE1, stronger effect = lower value 0.929 | S. cerevisiae deletion strains, locus YDL101C, strain DUN1, stronger effect = lower value 0.943 | S. cerevisiae deletion strains, locus YDL134C, strain PPH21, stronger effect = lower value 0.99 | S. cerevisiae deletion strains, locus YDL192W, strain arf1, stronger effect = lower value 0.986 | S. cerevisiae deletion strains, locus YDR101C, strain arx1, stronger effect = lower value 0.994 | S. cerevisiae deletion strains, locus YDR150W, strain NUM1, stronger effect = lower value 0.992 | S. cerevisiae deletion strains, locus YDR162C, strain NBP2, stronger effect = lower value 0.918 | S. cerevisiae deletion strains, locus YDR318W, strain mcm21, stronger effect = lower value 0.998 | S. cerevisiae deletion strains, locus YDR388W, stronger effect = lower value 0.992 | S. cerevisiae deletion strains, locus YDR502C, strain sam2, stronger effect = lower value 0.983 | S. cerevisiae deletion strains, locus YEL061C, strain CIN8, stronger effect = lower value 0.986 | S. cerevisiae deletion strains, locus YER110C, stronger effect = lower value 0.983 | S. cerevisiae deletion strains, locus YER155C, strain BEM2, stronger effect = lower value 0.988 | S. cerevisiae deletion strains, locus YER167W, strain BCK2, stronger effect = lower value 1 | S. cerevisiae deletion strains, locus YGL078C, strain dbp3, stronger effect = lower value 0.987 | S. cerevisiae deletion strains, locus YGL086W, strain mad1, stronger effect = lower value 1 | S. cerevisiae deletion strains, locus YGL248W, strain PDE1, stronger effect = lower value 0.975 | S. cerevisiae deletion strains, locus YGR078C, strain PAC10, stronger effect = lower value 0.951 | S. cerevisiae deletion strains, locus YGR135W, strain pre9, stronger effect = lower value 0.982 | S. cerevisiae deletion strains, locus YGR229C, strain SMI1, stronger effect = lower value 0.975 | S. cerevisiae deletion strains, locus YGR252W, strain gcn5, stronger effect = lower value 1 | [1] 1 and 0.967 | S. cerevisiae deletion strains, locus YHR079C, strain IRE1 (second series), stronger effect = lower value 0.999 | [2] 0.967 | S. cerevisiae deletion strains, locus YHR094C, strain hxt1, stronger effect = lower value 1 | S. cerevisiae deletion strains, locus YHR129C, strain ARP1, stronger effect = lower value 0.993 | S. cerevisiae deletion strains, locus YHR200W, strain rpn10, stronger effect = lower value 0.992 | S. cerevisiae deletion strains, locus YIL066C, strain RNR3, stronger effect = lower value 0.98 | S. cerevisiae deletion strains, locus YIL073C, strain SPO22, stronger effect = lower value 1.01 | S. cerevisiae deletion strains, locus YIL125W, strain kgd1, stronger effect = lower value 0.988 | S. cerevisiae deletion strains, locus YIR030C, strain dcg1, stronger effect = lower value 0.983 | [3] 0.98 and 0.977 | S. cerevisiae deletion strains, locus YJL134W, strain LCB3, stronger effect = lower value 0.984 | S. cerevisiae deletion strains, locus YJL168C, strain set2, stronger effect = lower value 0.982 | S. cerevisiae deletion strains, locus YJL187C, strain SWE1 (second series), stronger effect = lower value 0.972 | S. cerevisiae deletion strains, locus YJR043C, strain POL32, stronger effect = lower value 0.999 | [4] 0.919 | S. cerevisiae deletion strains, locus YJR075W, strain HOC1, stronger effect = lower value 0.936 | S. cerevisiae deletion strains, locus YKL009W, strain mrt4, stronger effect = lower value 0.977 | S. cerevisiae deletion strains, locus YKL068W, stronger effect = lower value 0.982 | S. cerevisiae deletion strains, locus YKL085W, strain MDH1 (second series), stronger effect = lower value 1.02 | S. cerevisiae deletion strains, locus YKL085W, strain MDH1, stronger effect = lower value 1.02 | S. cerevisiae deletion strains, locus YKL190W, strain CNB1, stronger effect = lower value 0.98 | S. cerevisiae deletion strains, locus YKR001C, strain vps1, stronger effect = lower value 0.998 | S. cerevisiae deletion strains, locus YLR039C, strain RIC1, stronger effect = lower value 0.968 | S. cerevisiae deletion strains, locus YLR058C, strain SHM2, stronger effect = lower value 0.972 | S. cerevisiae deletion strains, locus YLR102C, strain apc9, stronger effect = lower value 0.984 | [5] 0.999 | S. cerevisiae deletion strains, locus YLR262C, strain YPT6, stronger effect = lower value 0.935 | S. cerevisiae deletion strains, locus YLR268W, strain sec22, stronger effect = lower value 0.963 | S. cerevisiae deletion strains, locus YLR330W, strain CHS5, stronger effect = lower value 0.988 | S. cerevisiae deletion strains, locus YLR342W, strain FKS1 (second series), stronger effect = lower value 1.04 | S. cerevisiae deletion strains, locus YLR371W, strain rom2, stronger effect = lower value 0.938 | S. cerevisiae deletion strains, locus YLR418C, strain cdc73, stronger effect = lower value 0.961 | S. cerevisiae deletion strains, locus YML016C, strain PPZ1, stronger effect = lower value 0.983 | S. cerevisiae deletion strains, locus YML032C, strain rad52, stronger effect = lower value 1 | S. cerevisiae deletion strains, locus YML124C, strain tub3, stronger effect = lower value 0.992 | S. cerevisiae deletion strains, locus YMR078C, strain ctf18, stronger effect = lower value 0.987 | S. cerevisiae deletion strains, locus YMR223W, strain ubp8, stronger effect = lower value 1.01 | S. cerevisiae deletion strains, locus YMR263W, strain SAP30, stronger effect = lower value 0.94 | S. cerevisiae deletion strains, locus YMR307W, strain GAS1, stronger effect = lower value 1.04 | S. cerevisiae deletion strains, locus YNL067W, strain RPL9B, stronger effect = lower value 0.951 | S. cerevisiae deletion strains, locus YNL128W, strain TEP1, stronger effect = lower value 0.926 | S. cerevisiae deletion strains, locus YNL153C, strain GIM3, stronger effect = lower value 0.97 | [6] 0.905 | S. cerevisiae deletion strains, locus YNL233W, strain BNI4, stronger effect = lower value 0.978 | S. cerevisiae deletion strains, locus YNL250W, strain rad50, stronger effect = lower value 0.992 | S. cerevisiae deletion strains, locus YNL271C, strain bni1, stronger effect = lower value 0.984 | S. cerevisiae deletion strains, locus YNL298W, strain CLA4, stronger effect = lower value 1 | S. cerevisiae deletion strains, locus YNL307C, strain MCK1, stronger effect = lower value 1 | S. cerevisiae deletion strains, locus YNL322C, strain KRE1, stronger effect = lower value 0.967 | S. cerevisiae deletion strains, locus YNR052C, strain pop2, stronger effect = lower value 0.978 | S. cerevisiae deletion strains, locus YOL006C, strain TOP1, stronger effect = lower value 0.935 | S. cerevisiae deletion strains, locus YOL012C, strain htz1 0.683 | S. cerevisiae deletion strains, locus YOL147C, strain pex11, stronger effect = lower value 0.997 | S. cerevisiae deletion strains, locus YOR061W, strain CKA2, stronger effect = lower value 0.952 | S. cerevisiae deletion strains, locus YOR069W, strain VPS5, stronger effect = lower value 0.99 | S. cerevisiae deletion strains, locus YOR136W, strain idh2, stronger effect = lower value 0.99 | S. cerevisiae deletion strains, locus YOR144C, strain elg1, stronger effect = lower value 0.983 | S. cerevisiae deletion strains, locus YOR184W, strain ser1, stronger effect = lower value 1.01 | [7] 0.98 | S. cerevisiae deletion strains, locus YOR316C, strain cot1, stronger effect = lower value 0.977 | S. cerevisiae deletion strains, locus YPL055C, strain LGE1, stronger effect = lower value 0.931 | S. cerevisiae deletion strains, locus YPL241C, strain CIN2, stronger effect = lower value 0.983 | [8] 0.972 | S. cerevisiae deletion strains, locus YPR119W, strain clb2, stronger effect = lower value 0.992 | S. cerevisiae deletion strains, locus YPR141C, strain kar3, stronger effect = lower value 0.969 | S. cerevisiae deletion strains, locus YPR163C, strain tif3, stronger effect = lower value 0.995 | S. cerevisiae deletion strains, locus YPR167C, strain met16, stronger effect = lower value 0.972 | S. cerevisiae deletion strains, strain wtn01, stronger effect = lower value 0.943 | S. cerevisiae strains, strain wild type, stronger effect = lower value 1.01
active: S. cerevisiae deletion strains, locus YDL185W, strain tfp1, stronger effect = lower value 0.901

O[C@@H]1[C@H](O)CO[C@H]1O
inactive: [1] 0.995 | [2] 0.997 | [3] 1.01 | [4] 0.945 | [5] 1 | [6] 0.965 | [7] 0.992 | [8] 0.988
